This excerpt belongs to a sample that is enriched for hits.
KDM5B inhibitor: Primary screen for KDM5B Histone Demethylases FDH-coupled qHTS; Lysine-specific demethylase 5B (Homo sapiens), Q9UGL1; hit rate 2.6% among 220,000; Potency, µM (highest dose often 57.7 µM), usual class: inhibitors; KDM5B demethylase, FDH-coupled NADH fluorescence (FDH is formaldehyde dehydrogenase); active means well fitted inhibition curve with a large enough effect; further: nearly all actives have a fitted effect of over 70% in size
Target sequence (Q9UGL1 whole entry, looked up): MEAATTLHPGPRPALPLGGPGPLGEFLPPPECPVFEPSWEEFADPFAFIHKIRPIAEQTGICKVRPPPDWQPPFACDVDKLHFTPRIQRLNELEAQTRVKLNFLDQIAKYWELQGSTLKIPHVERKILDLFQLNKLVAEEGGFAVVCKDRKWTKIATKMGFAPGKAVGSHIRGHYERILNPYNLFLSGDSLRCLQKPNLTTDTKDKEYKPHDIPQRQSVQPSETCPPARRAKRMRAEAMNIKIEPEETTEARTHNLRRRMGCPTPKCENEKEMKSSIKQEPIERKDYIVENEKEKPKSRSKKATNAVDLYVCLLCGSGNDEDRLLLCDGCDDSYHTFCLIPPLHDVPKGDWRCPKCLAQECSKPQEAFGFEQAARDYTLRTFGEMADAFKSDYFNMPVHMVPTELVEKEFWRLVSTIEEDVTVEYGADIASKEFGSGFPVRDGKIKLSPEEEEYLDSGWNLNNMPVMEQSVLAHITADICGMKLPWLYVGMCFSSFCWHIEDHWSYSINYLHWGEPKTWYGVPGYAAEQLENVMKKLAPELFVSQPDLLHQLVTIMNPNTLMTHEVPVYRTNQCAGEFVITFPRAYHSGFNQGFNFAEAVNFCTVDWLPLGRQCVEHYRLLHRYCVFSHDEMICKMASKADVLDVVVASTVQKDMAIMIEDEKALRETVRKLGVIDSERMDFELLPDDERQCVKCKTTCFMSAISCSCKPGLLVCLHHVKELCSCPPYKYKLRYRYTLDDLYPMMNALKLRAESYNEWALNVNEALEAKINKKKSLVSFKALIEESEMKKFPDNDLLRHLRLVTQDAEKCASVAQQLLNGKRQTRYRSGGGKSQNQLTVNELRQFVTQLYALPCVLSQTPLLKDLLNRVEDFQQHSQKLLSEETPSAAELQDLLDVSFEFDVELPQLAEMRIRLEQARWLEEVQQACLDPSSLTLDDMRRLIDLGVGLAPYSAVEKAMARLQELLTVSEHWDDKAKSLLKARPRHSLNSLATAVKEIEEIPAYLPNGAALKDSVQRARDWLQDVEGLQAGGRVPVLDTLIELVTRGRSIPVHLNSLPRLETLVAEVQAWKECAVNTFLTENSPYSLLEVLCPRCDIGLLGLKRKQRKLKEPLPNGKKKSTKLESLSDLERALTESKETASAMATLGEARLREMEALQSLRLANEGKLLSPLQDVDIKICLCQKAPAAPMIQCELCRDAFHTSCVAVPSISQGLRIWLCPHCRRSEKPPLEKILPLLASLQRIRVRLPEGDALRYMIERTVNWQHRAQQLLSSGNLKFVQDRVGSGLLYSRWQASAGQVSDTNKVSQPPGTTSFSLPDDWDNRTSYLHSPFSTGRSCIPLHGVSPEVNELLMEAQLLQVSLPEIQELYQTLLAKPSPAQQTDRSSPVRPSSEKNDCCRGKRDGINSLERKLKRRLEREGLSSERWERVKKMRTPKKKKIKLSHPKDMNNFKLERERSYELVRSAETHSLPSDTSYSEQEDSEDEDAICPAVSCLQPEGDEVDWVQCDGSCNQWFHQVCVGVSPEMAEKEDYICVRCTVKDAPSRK
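Coupled FDH/NAD⁺ fluorescence readout. KDM5BΔAP 200 nM final; compound titration, 10 min RT preincubation; substrate mix 12.5 µM H3K4me3, 25 µM 2-OG, 50 µM Fe(II), 100 µM ascorbate, 0.25 mM NAD⁺, 0.25 U/mL FDH; ΔRFU over 30 min.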
A number is an active result; . = inactive.

SMILES	KDM5B inhibitor
Cc1ccc(-c2ccc3nnc(CNC(=O)c4cccn4C)n3n2)cc1C	.
Cc1cc2cc(-c3c(C)noc3C)nc(Nc3ccc(Cl)cc3)c2o1	22µM
O=C(c1ccc(Cl)cc1)N1CC2(CCN(Cc3ccc(Cl)cc3)CC2)Cc2ccccc21	.
Cc1ccc(C(=O)NC2CC(c3nnc(CN(C)C)n3C)C2)s1 (configuration not stated)	.
CCN(CC)C(=O)Cn1c(=O)c2c(ncn2Cc2ccco2)n(Cc2ccccc2)c1=O	.
COc1cccc(CCC(=O)Nc2cccc(-c3nnc4n3CCCC4)c2)c1	.
Cc1ccc2occ(C3CC(=O)Nc4c3c(C)nn4-c3ccc(Cl)nn3)c(=O)c2c1 (configuration not stated)	.
Cc1ccc(-c2cc(-c3cccnc3)c3cncn3c2)cn1	35µM
COc1ccc(NC(=O)CNC(=O)Cc2ccccc2)cc1	.
Cc1ccc(S(=O)(=O)Nc2ccc(S(=O)(=O)Nc3ccccc3)cc2[N+](=O)[O-])cc1	.
COCC(=O)N1C[C@H](NC(=O)C(=O)c2cccn2C)[C@@H](C2CC2)C1	.
COc1ccccc1-c1cc(C(F)(F)F)nc(S(=O)(=O)CCCC(=O)Nc2ccccc2F)n1	.
CC(C)N1CC2CCC(C1)N2Cc1cccc(-c2ccc(F)cc2F)c1	.
Cc1ccc(CNC(=O)N2CCC(Cc3ccc(C(=O)NC4CC4)cc3)CC2)cc1	.
CSc1ccc(/C=C2\CCc3ccccc3C2=O)cc1	.
CN1CCOc2c(C(=O)NCc3cnn(C)c3)cc(-c3ccccc3O)cc21	28µM
CCNc1ncnc2sc3c(c12)CCN(C(=O)COC)C3	35.5µM
Cc1ccc(C)c(NC(=O)c2nc3ccccc3nc2Cl)c1	.
Cc1cccc(CN(C(=O)c2ccco2)c2ccc(CC(=O)N(C)Cc3ccccc3)cc2)c1	28µM
CCN1C(=O)COC[C@@H]1[C@H](O)c1ccc(NC(=O)CCc2ccccc2)cc1	.
CC(C)(C)c1ccc(C(=O)Nc2ccc(Cl)cc2F)cc1	.
CCCn1nc(C(=O)N2CCN(c3ccccn3)CC2)c2ccccc2c1=O	.
CN1CCN(C(=O)c2cccc3c2NCCC3)CC12CCNC(=O)CC2 (configuration not stated)	25.1µM
Cc1c(-c2ccccc2F)[nH]c2ccc(CNC(=O)C3C=CCN3)cc12 (configuration not stated)	28µM
COc1ccc(N(Cc2cccs2)C(=O)Cn2nnc(-c3ccc(F)cc3)n2)cc1	.
SMILES	KDM5B inhibitor
O=C(c1ccc(Cl)cc1)N1CC2(CCN(Cc3cccnc3)C2)Cc2ccccc21 (configuration not stated)	.
Cc1ccc(C(c2ccc([N+](=O)[O-])cc2)c2ccc(C)s2)s1	.
CCOc1ccc(NC(=O)CSCc2cc(=O)n3cccc(C)c3n2)cc1	.
CC(NC(=O)CCCC(=O)O)C12CC3CC(CC(C3)C1)C2 (configuration not stated)	.
Cc1noc(C)c1CC(=O)N1CCC(c2nc(C3CCOCC3)no2)CC1	.
CN(Cc1ccsc1)C(=O)c1ccc(C#N)cc1	.
CN(C)Cc1nnc(C2CCCN(C(=O)c3cccc(N(C)C)c3)C2)n1C (configuration not stated)	.
COCCNc1nc2c(S(=O)(=O)c3ccccc3)nnn2c2ccccc12	.
Cc1cccc(OCC(=O)N2CCCC(c3noc(COc4ccccc4F)n3)C2)c1 (configuration not stated)	.
O=C(O)Cn1ccc2cc(OCc3cccc(-c4ccc(F)cc4F)c3)cnc21	35µM
O=C(Cn1cccc1-c1nc(-c2ccccc2)no1)NCc1ccc(F)cc1F	.
CC(C)C(=O)NC(Nc1ccccc1C(F)(F)F)C(Cl)(Cl)Cl (configuration not stated)	.
Cc1nn(C(=O)CCCC(=O)N2CCC(Cc3nncn3CC3CC3)CC2)c2ccccc12	.
Cc1ccc2c(C(=O)N3CCN(C4CCCCC4)CC3)cc(NC(=O)C(C)C)cc2n1	11µM
Cc1ccc(NC(=O)C2CCCCC2)cc1	.
CCCC(=O)N1CC2(CCCN2Cc2cccnc2)Cc2ccccc21 (configuration not stated)	.
Cc1ccc(CN2CCc3nc(C(C)C)nc(-c4ccc(O)cc4)c3CC2)cc1	.
Cc1ccc(S(=O)(=O)N(C)C)cc1NC(=O)COC(=O)c1ccccc1C(F)(F)F	.
CCOc1ccc(CCNc2nc3c(-c4ccc(C)cc4)nnn3c3ccccc23)cc1OCC	.
O=C(NCCCn1ccnc1)c1nc(-c2ccccc2)cc2[nH]ccc12	.
COC(=O)c1ccoc1COC(=O)c1ccc(C#N)cc1	.
CC(Sc1nnc(N2CCCCC2)n1-c1ccccc1)c1nnc(-c2cccs2)o1 (configuration not stated)	.
O=C(O)C(c1c[nH]c2cc(Br)ccc12)N1CCN(c2ncc(Br)cn2)CC1 (configuration not stated)	.
Cc1noc(-c2cccn3c(CNC(=O)c4ccc(F)c(Cl)c4)nnc23)n1	14.1µM
COc1ccc(-c2cn(C)c(=O)n3cc(COc4ccnn4C)nc23)cc1OC	35µM
SMILES	KDM5B inhibitor
Cc1cc(C[C@@H]2COC[C@@H]2NC(=O)Cn2ncc3ccccc32)on1	.
CCOC(=O)c1c(S(=O)(=O)N2CCCC(C(=O)Nc3ccc(F)c(F)c3)C2)c(C)n(C)c1C (configuration not stated)	.
O=C(NCC1Cn2cccc2C(=O)N1Cc1ccccc1)c1ccncc1 (configuration not stated)	.
CNC(=O)NC(=O)CCN(C)Cc1ccc(C(C)C)cc1	.
CSCC(=O)N[C@H]1CCN2C(=O)c3cc(-c4ccc(Cl)cc4)ccc3NC(=O)[C@H]12	28µM
O=C(NCc1ccc(N2CCOCC2)cc1)c1cccc2c1CCN2C(=O)C1CC1	.
CN(Cc1ccccc1)c1ccccc1NCC(=O)NC(N)=O	.
CCCc1cc(-c2nc3c([nH]2)CC(c2ccccc2OC)CNC3=O)on1 (configuration not stated)	.
Cc1cccc(C(=O)NC(c2ccc(Cl)cc2)C2CC2)c1 (configuration not stated)	.
Cc1nn2c(c1-c1ccccc1N1CCCC1)N(C(=O)C1CCOCC1)CCC2	28.2µM
CN(C)c1ccc(-c2noc(-c3nc(-c4ccc5c(c4)OCO5)no3)n2)cc1	.
O=C(Cc1n[nH]c(=O)c2ccccc12)OCC(=O)c1ccc(C2CCCCC2)cc1	.
Cc1ccc(CNC(=O)Cn2ccn3nc4c(c3c2=O)CCCCC4)cc1	5.62µM
O=C(CC1C(=O)NCCN1Cc1ccccc1)NC1C2CC3CC(C2)CC1C3 (configuration not stated)	.
COc1ccc(-c2nc(C3CC3)nc3c2CCN(C(=O)c2ccccc2F)CC3)cc1	.
O=C(NCCc1ccccc1)c1cc(-c2ccc(Cl)cc2)on1	.
COCCNc1ncnc2c1CN(C1CCNCC1)C(=O)CN2C	50µM
CC(NS(=O)(=O)Cc1ccc(F)cc1)c1cccnc1 (configuration not stated)	.
O=C(c1cc(C2CC2)nc2ccccc12)N1CCC1	.
CSc1ccc(-c2noc(-c3nnn4c3COC(c3ccc(F)cc3)C4)n2)cc1 (configuration not stated)	.
COc1ccc(C2Cn3nnc(-c4noc(Cc5ccccc5OC)n4)c3CO2)cc1 (configuration not stated)	.
Cc1ccc(-c2[nH]c(-c3ccc(F)cc3)nc2SCC(=O)Nc2nccs2)cc1	.
COc1ccc(-c2ccc3c(c2)C(=O)N2CC[C@H](NC(=O)c4cccs4)[C@H]2C(=O)N3)c(OC)c1	28µM
CC1SC2(NC1=O)C1CC3CC2CC(O)(C3)C1 (configuration not stated)	.
Cc1ccc(C(CNC(=O)c2cc(=O)c3cc(Br)ccc3o2)N(C)C)o1 (configuration not stated)	.
CCC(=O)N1CCC(n2c(C)cnc2C2CC2)CC1	.
Cc1ccc2nc([C@H]3CCN(C4CCC4)C3)[nH]c2c1	28µM
CC1(C)CC(NC(=O)Cn2nc(-c3ccc(Cl)cc3)c3ccccc3c2=O)CC(C)(C)N1	.

Bioassay records deposited in PubChem by National Center for Advancing Translational Sciences (NCATS).
